# In PubChem BioAssay (NCATS):
# Values without a mark were called inactive. Records with an inconclusive call do not appear. Entries that show only a call come without a potency. Active and inactive are the calls of the source. Unless noted, calls come from the whole dose curve; as a rule, active = well fitted curve in the direction sought with a large enough effect; inconclusive = small, poorly fitted or top-dose-only effect, or another doubt; inactive = no such curve, though single readings can be large; an effect the other way counts as inactive or inconclusive.
# How the values were obtained:
# [1] = NCATS anti-infectives library activity on HEK293 viability as a counter-qHTS vs the C. elegans viability qHTS (AID 1745854);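 note: HEK293 cells exposed to compounds for 24 hr before the viability read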
# Outline: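 Cytotoxicity in human HEK293 cells is measured by ATP-dependent CellTiter-Glo luminescence following a 24 hr incubation with titrated library compounds at 37C. Top final concentration is 41.7 uM.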
# [2] = NCATS anti-infectives library activity on the primary C. elegans qHTS viability assay (AID 1745855; calls by dose curve); details: C. elegans worm area imaging, day 7; at 41.8 µM (top of the series)
# Outline: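 Viability is taken from GFP fluorescence of PE254-GFP-FLuc C. elegans imaged by laser cytometry over 7 days. Ten L1 worms per well grow at 21 °C on TOP10 E. coli capsules with titrated compound; levamisole marks toxicity.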
# [3] = biological target: Glutathione peroxidase 1 (Homo sapiens) (UniProt P07203); test: Primary qHTS Assay for Inhibitors of Recombinant Selenoprotein Glutathione Peroxidase 1 (GPX1) (AID 1845191); note: nearly all actives have a fitted effect of over 65% in size; note: potency is the fitted concentration of half-maximal effect
# Chain of Glutathione peroxidase 1 (Homo sapiens) (P07203 whole entry, looked up): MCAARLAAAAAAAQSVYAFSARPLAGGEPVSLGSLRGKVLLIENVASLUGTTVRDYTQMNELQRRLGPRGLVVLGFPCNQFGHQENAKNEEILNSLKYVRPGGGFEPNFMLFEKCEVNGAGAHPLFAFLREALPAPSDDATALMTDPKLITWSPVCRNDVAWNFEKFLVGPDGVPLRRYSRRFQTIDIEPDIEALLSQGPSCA
# Outline: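 Recombinant GPX1 (10 nM final) was preincubated with compound for 30 min at room temperature, then reacted with 1 mM GSH, 0.5 mM CHP, 0.5 mM NADPH and 100 nM glutathione reductase; NADPH fluorescence (340/450 nm) was read at 0 and 15 min.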
# [4] = biological target: Phospholipid hydroperoxide glutathione peroxidase GPX4 (Homo sapiens) (UniProt P36969); test: Primary qHTS Assay for Inhibitors of Recombinant Selenoprotein Glutathione Peroxidase 4 (GPX4) (AID 1845192); note: nearly all actives have a fitted effect of over 65% in size; note: potency is the fitted concentration of half-maximal effect
# Chain of Phospholipid hydroperoxide glutathione peroxidase GPX4 (Homo sapiens) (P36969 whole entry, looked up): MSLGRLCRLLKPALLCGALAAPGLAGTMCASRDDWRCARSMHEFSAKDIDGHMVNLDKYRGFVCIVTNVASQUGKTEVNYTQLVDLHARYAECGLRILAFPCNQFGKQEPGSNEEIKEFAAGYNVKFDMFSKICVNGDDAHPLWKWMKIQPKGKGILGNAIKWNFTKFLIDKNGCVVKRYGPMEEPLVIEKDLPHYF
# Outline: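 GR-coupled readout: 100 nM GR, 1 mM GSH, 0.5 mM NADPH; NADPH fluorescence (ex 340/em 450 nm) read at t=0 and after 15 min RT. GPX4 200 nM, preincubated 30 min with compound; substrate 0.5 mM CHP.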
# [5] = Viability counterscreen for antagonist of constitutive androstane receptor (CAR) against the NCATS DSHEA and TCM libraries (AID 1794837);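 note: compound exposure lasted 24 h before viability reading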
# Outline: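 Viability was measured by CellTiter-Fluor fluorescence (405/540 nm, 1 hr) in HepG2-CYP2B6-hCAR cells. Cells were co-treated 24 hr with 48 uM CITCO (final), antagonist mode, and test substances.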
# [6] = Viability counterscreen for agonist of constitutive androstane receptor (CAR) against the NCATS DSHEA and TCM libraries (AID 1794838)
# Outline: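 Cell viability, from CellTiter-Fluor fluorescence (405/540 nm), was scored after a 24 h, 37C exposure of HepG2 cells carrying CYP2B6 reporter and hCAR to test substances in presence of 0.75 uM PK11195.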
# [7] = biological target: Nuclear receptor subfamily 1 group I member 3 (Homo sapiens) (UniProt Q14994); test: Primary qHTS for agonist of constitutive androstane receptor (CAR) against the NCATS DSHEA and TCM libraries (AID 1794839);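 note: HepG2 cells expressing human CAR with a CYP2B6 reporter plus PK11195 antagonist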
# Chain of Nuclear receptor subfamily 1 group I member 3 (Homo sapiens) (Q14994 whole entry, looked up): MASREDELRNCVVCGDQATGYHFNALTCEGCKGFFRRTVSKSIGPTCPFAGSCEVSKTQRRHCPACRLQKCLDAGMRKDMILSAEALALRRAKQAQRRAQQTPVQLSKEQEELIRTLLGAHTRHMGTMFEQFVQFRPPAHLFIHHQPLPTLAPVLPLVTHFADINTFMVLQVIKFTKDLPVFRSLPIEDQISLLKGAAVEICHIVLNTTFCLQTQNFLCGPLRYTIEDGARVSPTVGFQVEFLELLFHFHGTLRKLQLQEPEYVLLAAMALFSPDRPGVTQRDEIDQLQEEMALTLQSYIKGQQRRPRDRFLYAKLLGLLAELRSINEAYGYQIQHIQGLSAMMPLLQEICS
# Outline: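 Agonist mode in presence of hCAR antagonist PK11195 (0.75 µM final): test substances, 24 h, 37 °C, on HepG2-CYP2B6-hCAR cells. Same-well readouts: fluorescence viability, then ONE-Glo luminescence; CITCO as reference agonist.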
# [8] = HepG2 viability counterscreen (readout 2: ATP content) against the NCATS DSHEA and TCM libraries (AID 1794840);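 note: HepG2 cells exposed to substances for about 24 h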
# Outline: (§1)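 Readout 1: cellular protease activity, GF-AFC substrate (25 uM final, 30 min, fluorescence 380/510 nm). Readout 2: ATP content by CellTiter-Glo luminescence after 30 min at RT. Both follow ~24 h exposure of HepG2 cells (1,000/well) to substances.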
# [9] = HepG2 viability counterscreen (readout 1: protease activity) against the NCATS DSHEA and TCM libraries (AID 1794841);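 note: cells exposed to compounds for about 24 h before the protease read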
# Outline: as §1
# [10] = biological target: Cytochrome P450 3A4 (Homo sapiens) (UniProt P08684); test: qHTS for inhibitors of CYP3A4 against the NCATS DSHEA and TCM libraries (AID 1919971);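 note: inhibition lowers luminescence from luciferin made by CYP3A4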
# Chain of Cytochrome P450 3A4 (Homo sapiens) (P08684 whole entry, looked up): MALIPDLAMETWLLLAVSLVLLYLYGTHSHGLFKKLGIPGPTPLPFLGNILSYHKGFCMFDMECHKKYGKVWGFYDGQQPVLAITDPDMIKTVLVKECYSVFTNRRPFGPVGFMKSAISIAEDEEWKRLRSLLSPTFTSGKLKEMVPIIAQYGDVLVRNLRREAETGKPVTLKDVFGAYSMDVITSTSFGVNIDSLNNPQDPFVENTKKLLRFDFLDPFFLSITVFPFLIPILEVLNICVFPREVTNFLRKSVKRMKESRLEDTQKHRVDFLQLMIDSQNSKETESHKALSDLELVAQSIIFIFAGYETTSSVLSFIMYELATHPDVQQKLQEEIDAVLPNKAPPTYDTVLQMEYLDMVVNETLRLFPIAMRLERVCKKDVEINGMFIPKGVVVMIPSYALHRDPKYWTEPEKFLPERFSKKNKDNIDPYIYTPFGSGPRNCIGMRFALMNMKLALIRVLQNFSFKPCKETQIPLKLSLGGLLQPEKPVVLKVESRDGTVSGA
# Outline: (§2)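 Light output from converted D-luciferin reports remaining CYP activity. Compounds preincubate with enzyme and substrate for 15 min; NADPH regeneration (1x final) runs the reaction for 30-45 min.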
# [11] = biological target: Cytochrome P450 2D6 (Homo sapiens) (UniProt P10635); test: qHTS for inhibitors of CYP2D6 against the NCATS DSHEA and TCM libraries (AID 1919972)
# Chain of Cytochrome P450 2D6 (Homo sapiens) (P10635 whole entry, looked up): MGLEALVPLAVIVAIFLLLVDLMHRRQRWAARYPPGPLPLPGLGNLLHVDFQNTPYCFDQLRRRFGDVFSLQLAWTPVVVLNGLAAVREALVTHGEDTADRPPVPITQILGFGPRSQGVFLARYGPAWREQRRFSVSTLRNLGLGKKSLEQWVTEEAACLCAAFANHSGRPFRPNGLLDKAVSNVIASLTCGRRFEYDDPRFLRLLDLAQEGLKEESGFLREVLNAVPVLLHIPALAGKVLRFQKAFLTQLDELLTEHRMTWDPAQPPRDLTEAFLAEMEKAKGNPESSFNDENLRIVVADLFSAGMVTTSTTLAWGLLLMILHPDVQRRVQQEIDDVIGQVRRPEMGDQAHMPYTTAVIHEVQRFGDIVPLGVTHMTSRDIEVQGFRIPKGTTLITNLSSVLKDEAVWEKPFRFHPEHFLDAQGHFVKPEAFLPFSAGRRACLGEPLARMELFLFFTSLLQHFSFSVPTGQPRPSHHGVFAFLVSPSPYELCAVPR
# Outline: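 Steps: enzyme plus luciferin substrate dispensed; test substances pinned; 15 min RT; 1x NADPH regenerating solution added, 30–45 min RT protected from light; detection reagent, 30 min RT; luminescence measured. Minus-enzyme wells as background.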
# [12] = biological target: Cytochrome P450 2C9 (Homo sapiens) (UniProt P11712); test: qHTS for inhibitors of CYP2C9 against the NCATS DSHEA and TCM libraries (AID 1919973);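 note: luminogenic pro-luciferin CYP2C9 substrate turned into luciferin with NADPH regeneration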
# Chain of Cytochrome P450 2C9 (Homo sapiens) (P11712 whole entry, looked up): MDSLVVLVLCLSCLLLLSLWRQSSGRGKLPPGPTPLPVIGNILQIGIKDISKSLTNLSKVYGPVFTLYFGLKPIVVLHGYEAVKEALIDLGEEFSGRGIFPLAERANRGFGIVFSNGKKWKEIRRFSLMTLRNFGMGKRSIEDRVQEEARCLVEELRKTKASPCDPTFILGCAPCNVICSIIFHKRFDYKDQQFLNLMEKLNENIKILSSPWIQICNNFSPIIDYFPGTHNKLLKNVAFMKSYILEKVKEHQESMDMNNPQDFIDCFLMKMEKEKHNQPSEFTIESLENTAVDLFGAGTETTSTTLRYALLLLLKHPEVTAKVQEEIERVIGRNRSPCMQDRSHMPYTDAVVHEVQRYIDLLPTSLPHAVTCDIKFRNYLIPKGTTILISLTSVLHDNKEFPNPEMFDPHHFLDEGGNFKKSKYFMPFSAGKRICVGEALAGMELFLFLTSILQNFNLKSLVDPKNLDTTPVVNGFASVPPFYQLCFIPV
# Outline: as §2
# [13] = KB-3-1 P-gp reporter qHTS against the NCATS DSHEA and TCM libraries (AID 1919975)
# Outline: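 Cell viability by CellTiter-Glo luminescence following ~72 h compound exposure (concentration-response). Uses parental, non-P-gp-overexpressing KB-3-1 line, 500 cells/well in DMEM/10% FBS, attached ~4 h before dosing.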
# [14] = qHTS Counterscreen for compound interference against the NCATS DSHEA and TCM libraries (AID 1919978); details: firefly luciferase detection reagent interference, luminescence;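 note: compounds preincubated with 1 µM D-luciferin or buffer before detection reagent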
# Outline: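 With 1 uM D-luciferin or phosphate buffer only, compounds at final 19.5 nM–39.8 uM were incubated for 15 min at room temperature. Luciferase detection reagent was then added, and luminescence was measured after a further 30 min at room temperature.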
# [15] = Dual reporter qHTS for agonist of Pregnane X Receptor (hPXR) against the NCATS DSHEA and TCM libraries: Fluorescence readout (AID 1920058)
# Outline: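 Measures viability of the PXR reporter HepG2 line by protease-substrate fluorescence (405/540 nm), taken 1 h after CellTiter-Fluor addition. Substances are tested as concentration series over a ~24 h exposure, with rifampicin as agonist control.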
# [16] = biological target: Nuclear receptor subfamily 1 group I member 2 (Homo sapiens) (UniProt O75469); test: Dual reporter qHTS for agonist of Pregnane X Receptor (hPXR) against the NCATS DSHEA and TCM libraries: Luminescence readout (AID 1920059)
# Chain of Nuclear receptor subfamily 1 group I member 2 (Homo sapiens) (O75469 whole entry, looked up): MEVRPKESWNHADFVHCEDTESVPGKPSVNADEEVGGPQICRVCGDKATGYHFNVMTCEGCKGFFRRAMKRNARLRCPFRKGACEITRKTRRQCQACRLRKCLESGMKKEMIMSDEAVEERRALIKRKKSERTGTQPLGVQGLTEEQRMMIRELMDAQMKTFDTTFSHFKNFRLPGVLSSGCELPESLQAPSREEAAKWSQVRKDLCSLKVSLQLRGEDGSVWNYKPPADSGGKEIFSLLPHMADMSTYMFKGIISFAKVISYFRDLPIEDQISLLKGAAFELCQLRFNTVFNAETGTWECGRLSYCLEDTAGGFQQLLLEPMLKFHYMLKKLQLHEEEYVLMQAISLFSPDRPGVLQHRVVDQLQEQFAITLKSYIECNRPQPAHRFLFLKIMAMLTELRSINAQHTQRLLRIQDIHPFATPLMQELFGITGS
# Outline: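 hPXR-LucHepG2 cells in phenol red-free DMEM with 5% charcoal-stripped FBS, 2000 cells/well, attached 5 h, then exposed 24 h at 37C to compounds; rifampicin as positive agonist control (2.8 nM–92 uM). Luciferase luminescence read.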
# [17] = biological target: Nuclear receptor subfamily 1 group I member 2 (Homo sapiens) (UniProt O75469); test: Dual reporter qHTS for antagonist of Pregnane X Receptor (hPXR) against the NCATS DSHEA and TCM libraries: Luminescence Readout (AID 1920060)
# Outline: (§3)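 Rifampicin-stimulated (2 uM final) hPXR-luciferase HepG2 cells were treated for 24 h with DSNP/TCM substances. Viability came from CellTiter-Fluor fluorescence, reporter activity from ONE-Glo luminescence.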
# [18] = Dual reporter qHTS for antagonist of Pregnane X Receptor (hPXR) against the NCATS DSHEA and TCM libraries: Fluorescence Readout (AID 1920061)
# Outline: as §3
# [19] = biological target: Cytochrome P450 2C19 (Homo sapiens) (UniProt P33261); test: qHTS for inhibitors of CYP2C19 against the NCATS DSHEA and TCM libraries (AID 1919974);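 note: luminescence from luciferin released by CYP2C19 oxidation of a pro-luciferin substrate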; note: potency is the fitted concentration of half-maximal effect
# Chain of Cytochrome P450 2C19 (Homo sapiens) (P33261 whole entry, looked up): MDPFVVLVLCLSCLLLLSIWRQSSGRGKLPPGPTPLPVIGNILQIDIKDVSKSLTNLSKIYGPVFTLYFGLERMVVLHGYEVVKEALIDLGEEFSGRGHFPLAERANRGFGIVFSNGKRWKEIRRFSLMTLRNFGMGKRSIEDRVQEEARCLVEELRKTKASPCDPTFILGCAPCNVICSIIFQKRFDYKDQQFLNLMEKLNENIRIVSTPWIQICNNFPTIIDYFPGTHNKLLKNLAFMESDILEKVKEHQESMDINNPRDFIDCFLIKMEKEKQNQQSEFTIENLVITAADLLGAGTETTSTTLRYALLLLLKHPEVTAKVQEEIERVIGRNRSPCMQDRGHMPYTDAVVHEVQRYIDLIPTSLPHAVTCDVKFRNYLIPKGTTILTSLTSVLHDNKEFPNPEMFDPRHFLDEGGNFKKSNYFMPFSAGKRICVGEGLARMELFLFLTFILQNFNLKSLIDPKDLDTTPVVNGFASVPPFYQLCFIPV
# Outline: as §2
# [20] = biological target: Cytochrome P450 1A2 (Homo sapiens) (UniProt P05177); test: qHTS for inhibitors of CYPIA2 against the NCATS DSHEA and TCM libraries (AID 1919976);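 note: light from luciferin formed by CYP1A2 from a pro-luciferin substrate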
# Chain of Cytochrome P450 1A2 (Homo sapiens) (P05177 whole entry, looked up): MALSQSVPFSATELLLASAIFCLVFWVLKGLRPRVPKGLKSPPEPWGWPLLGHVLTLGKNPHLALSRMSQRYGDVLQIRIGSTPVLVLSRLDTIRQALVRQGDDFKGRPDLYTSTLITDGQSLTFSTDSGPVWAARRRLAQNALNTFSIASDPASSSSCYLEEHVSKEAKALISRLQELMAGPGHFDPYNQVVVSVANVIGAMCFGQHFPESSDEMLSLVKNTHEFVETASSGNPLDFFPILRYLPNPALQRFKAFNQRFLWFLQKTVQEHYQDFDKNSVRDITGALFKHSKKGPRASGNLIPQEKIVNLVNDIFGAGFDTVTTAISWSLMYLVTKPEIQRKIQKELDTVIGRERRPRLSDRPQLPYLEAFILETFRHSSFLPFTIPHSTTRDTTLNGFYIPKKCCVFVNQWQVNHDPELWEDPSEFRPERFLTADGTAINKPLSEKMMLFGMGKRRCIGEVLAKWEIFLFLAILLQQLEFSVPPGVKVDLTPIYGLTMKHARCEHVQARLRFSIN
# Outline: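 In this quantitative HTS, inhibition of recombinant human CYP1A2 was measured as loss of luciferin-derived luminescence. Turnover ran 30-45 min at RT after NADPH regeneration solution was added.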
structure (smiles),measurement,setting,value
CCOC(=O)[C@H](CCc1ccccc1)N[C@@H](C)C(=O)N1Cc2cc(OC)c(OC)cc2C[C@H]1C(=O)O,outcome,[1],inactive
same,outcome,[2],inactive
same,Potency,[3],inactive
same,Potency,[4],inactive
Cc1ccc(C(C)C)c(O)c1,outcome,[5],inactive
same,outcome,[6],inactive
same,outcome,[7],inactive
same,outcome,[8],inactive
same,outcome,[9],inactive
same,Potency,[3],inactive
same,Potency,[4],inactive
same,outcome,[10],inactive
same,outcome,[11],inactive
same,outcome,[12],inactive
same,outcome,[13],inactive
same,max response,[14],0.241%
same,outcome,[15],inactive
same,outcome,[16],inactive
same,outcome,[17],inactive
same,outcome,[18],inactive
O=c1[nH]c(=O)n([C@H]2C[C@H](O)[C@@H](CO)O2)cc1I,outcome,[1],inactive
same,Potency,[3],inactive
same,Potency,[4],inactive
COc1ccc(C(=O)NCc2ccc(OCCN(C)C)cc2)cc1OC,Potency,[3],inactive
same,Potency,[4],inactive
CC(C)=CCC/C(C)=C/CO,Potency,[3],inactive
same,Potency,[4],inactive
COc1ccc2cc(CCC(C)=O)ccc2c1,outcome,[1],inactive
same,Potency,[3],inactive
same,Potency,[4],inactive
O=C1C(c2[nH]c3ccccc3c2O)=Nc2ccccc21,Potency,[3],inactive
same,Potency,[4],inactive
Nc1ccc(C(=O)Oc2ccccc2)c(O)c1,Potency,[3],inactive
same,Potency,[4],inactive
CN(C(=O)c1c(O)c2ccccc2n(C)c1=O)c1ccccc1,Potency,[3],inactive
same,Potency,[4],inactive
Cc1cc(C)nc(NS(=O)(=O)c2ccc(N)cc2)n1,Potency,[3],inactive
same,Potency,[4],inactive
C=CCN1C[C@H](C(=O)N(CCCN(C)C)C(=O)NCC)C[C@@H]2c3cccc4[nH]cc(c34)C[C@H]21,Potency,[3],inactive
COC(=O)c1cccnc1,Potency,[3],inactive
same,Potency,[4],inactive
CCCCCCCCCCOc1cc2c(=O)c(C(=O)OCC)c[nH]c2cc1OCC,"activity, negative = inhibition",[3],-3.55% [at 4.49 µM]
CC(CSC(=O)c1ccccc1)C(=O)N1C[C@@H](Sc2ccccc2)C[C@H]1C(=O)O (stereo partly specified),Potency,[3],inactive
O=C(O)C(S)C(S)C(=O)O (stereo unspecified),Potency,[3],7.18 µM (active)
CCOC(=O)[C@H](CCc1ccccc1)N[C@@H](C)C(=O)N1CCC[C@H]1C(=O)O,Potency,[3],inactive
same,Potency,[4],inactive
CN1CCCN=C1COC(=O)C(O)(c1ccccc1)C1CCCCC1 (stereo unspecified),Potency,[3],inactive
same,Potency,[4],inactive
COC(=O)N/N=C/c1c[n+]([O-])c2ccccc2[n+]1[O-],Potency,[3],inactive
same,Potency,[4],inactive
CC(C)=CCC[C@@](C)(O)[C@H]1CC=C(C)CC1,outcome,[5],inactive
same,outcome,[6],inactive
same,outcome,[7],inactive
same,outcome,[8],inactive
same,outcome,[9],inactive
same,outcome,[11],inactive
same,Potency,[19],5.01 µM (active)
same,outcome,[13],inactive
same,outcome,[20],inactive
same,max response,[14],1.71%
same,outcome,[15],inactive
same,outcome,[17],inactive
same,outcome,[18],inactive
CCCCCCCCCCCCCCCCC(C(=O)O)C(O)(CC(=O)O)C(=O)O (stereo unspecified),Potency,[3],inactive
same,Potency,[4],4.47 µM (active)
CCOC(=O)OC(C)OC(=O)[C@@H]1N2C(=O)[C@@H](NC(=O)[C@H](N)c3ccccc3)[C@H]2SC1(C)C (stereo partly specified),Potency,[3],inactive
same,Potency,[4],inactive
Cc1cc(O)cc(C)c1Cl,outcome,[1],inactive
same,Potency,[3],inactive
same,Potency,[4],inactive
O=C1c2cccc(O)c2C(=O)c2c(O)cccc21,outcome,[1],inactive
same,Potency,[4],inactive
NCc1ccc(S(N)(=O)=O)cc1,outcome,[1],inactive
same,outcome,[2],inactive
same,Potency,[3],inactive
same,Potency,[4],inactive
C[n+]1ccccc1/C=N/O,Potency,[3],inactive
same,Potency,[4],inactive
COc1nccnc1NS(=O)(=O)c1ccc(N)cc1,Potency,[3],inactive
same,Potency,[4],inactive
COc1ccccc1Oc1c(NS(=O)(=O)c2ccc(C(C)(C)C)cc2)nc(-c2ncccn2)nc1OCCO,Potency,[3],inactive
same,Potency,[4],inactive
C[C@H]1COc2c(C3(N)CC3)c(F)cc3c(=O)c(C(=O)O)cn1c23,Potency,[3],inactive
same,Potency,[4],inactive
O=C(O)CCCc1ccccc1,outcome,[1],inactive
same,Potency,[3],inactive
same,Potency,[4],inactive
C/C=C1\[C@H]2C=C(C)C[C@]1(N)c1ccc(=O)[nH]c1C2,Potency,[3],inactive
same,Potency,[4],inactive
CCN[C@H]1CN(CCCOC)S(=O)(=O)c2sc(S(N)(=O)=O)cc21,outcome,[1],inactive
same,Potency,[3],inactive
same,Potency,[4],inactive
OCc1ccc(Cl)cc1Cl,outcome,[1],inactive
same,Potency,[3],inactive
same,Potency,[4],inactive
O=C(/C=C/c1ccc(O)c(O)c1)O[C@@H]1C[C@@](OC(=O)/C=C/c2ccc(O)c(O)c2)(C(=O)O)C[C@@H](O)[C@@H]1O,outcome,[8],inactive
same,outcome,[9],inactive
same,outcome,[10],inactive
same,outcome,[11],inactive
same,outcome,[12],inactive
same,Potency,[19],inactive
same,outcome,[13],inactive
same,max response,[14],5.25%
same,outcome,[15],inactive
same,outcome,[16],inactive
same,outcome,[17],inactive
same,outcome,[18],inactive
C=CCOc1ccccc1OCC(O)CNC(C)C (stereo unspecified),outcome,[1],inactive
same,Potency,[3],inactive
same,Potency,[4],inactive
O=C(O)CCCCC1CCSS1 (stereo unspecified),outcome,[1],inactive
same,Potency,[3],11.4 µM (active)
same,Potency,[4],inactive
CC(=O)N[C@H]1[C@H]([C@H](O)[C@H](O)CO)OC(C(=O)O)=C[C@@H]1N=C(N)N,outcome,[1],inactive
same,Potency,[3],inactive
same,Potency,[4],inactive
